Pf growth 48h: P. falciparum growth inhibition at 48 hours (one generation); AID 504832; 310,000 tested, 5.9% active; P. falciparum luciferase growth in erythrocytes, 48 h; Potency, µM (titrated, usually from 28.7 µM), without a hit: top-dose activity change, negative = inhibition, usual class: inhibitors
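First compound was added to culture medium, then infected red cells at 0.1% parasitemia and 2% hematocrit (final). After incubation at 37 C under 5% CO2, luciferase detection reagent was dispensed and light output recorded.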
VACV Venus inh: inhibitors of vaccinia virus (Venus reporter); AID 720580; Potency, µM (top dose mostly 36.5 µM), without a hit: top-dose activity change, negative = inhibition, hits mostly inhibitors; 330,000 tested, 0.46% active; Vaccinia virus Venus reporter expression, fluorescence; calls by dose curve; tested in A549 cells; further: nearly all actives have a fitted effect of over 30% in size
AMA1-RON2 inh: AMA1-RON2 (P. falciparum) interaction inhibition. AlphaScreen AMA1-biotinylated RON2 peptide binding. 360,000 tested, 0.2% active. AID 720542. Potency, µM (series often up to 58.2 µM), without a hit: top-dose activity change, negative = inhibition, actives largely listed as inhibitors;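 further: 0% = vehicle wells and -100% = peptide control; nearly all actives have a fitted effect of over 45% in size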
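AMA1 (3D7) with his tag at 25 nM final met compounds first, then biotinylated RON2 peptide at 25 nM; detection used donor plus acceptor beads, 10 µg/mL apiece, read by AlphaScreen after 30 min at room temperature.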
Pf growth 96h: P. falciparum growth inhibition at 96 hour, primary screen for plastid delayed-death inhibitors; P. falciparum luciferase reporter growth, 96 h; Potency, µM (titrated, usually from 28.7 µM), inactives show at the highest dose activity change, negative = inhibition, actives largely listed as inhibitors; 320,000 tested, 6.9% active; AID 504834
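Readout is luminescence from an integrated firefly luciferase in P. falciparum. Red cells, 2% hematocrit and 0.05% parasitemia final, were cultured with compound through two parasite generations (96 hours) at 37 C, 5% CO2.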
Vaccinia mCherry: inhibitors of vaccinia virus infection (mCherry reporter signal) | Vaccinia virus mCherry reporter infection, fluorescence | Potency, µM (series often up to 36.5 µM), for inactives: top-dose activity change, negative = inhibition, hits mostly inhibitors | 310,000 tested, 0.63% active | AID 720579; calls by dose curve; tested in A549 cells; further: nearly all actives have a fitted effect of over 35% in size
Active calls of the source: *; ! = a repeat was not active; [ ] = dose if it differs, or a comment. Shown are actives, neighbours in structure and some others; about 8.7% of the full set was active somewhere. Unless noted, the call rests on the fitted dose curve; in most records, active means well fitted curve in the direction sought with a large enough effect; inconclusive means small, poorly fitted or top-dose-only effect, or another doubt; inactive means no such curve, though single readings can be large; an effect the other way counts as inactive or inconclusive. Unless noted, on the % scale 0 is the no-effect control and ±100 the full control effect; potency means the concentration at half of the fitted maximal effect.

`CCc1ccccc1N(C)C(=O)c1cc2c(Cl)nc3ccc(C)cc3c2s1` gave VACV Venus inh -7.3% and Vaccinia mCherry -2.1%.
For CCN(Cc1ccccc1)c1ccc(/C=C/c2nccc3ccccc23)cc1 the results were VACV Venus inh 21.8% and Vaccinia mCherry 18.2%.
For N=C1C(c2ccccc2)=C(O)CN1CCCO the results were Pf growth 48h inconclusive, AMA1-RON2 inh -3.5% and Pf growth 96h 14.7µM*.
CCCCN(CCCC)CCNC(=O)c1cn(C)c2ccc(S(=O)(=O)N3CCOCC3)cc2c1=O was read as VACV Venus inh -5.9% and Vaccinia mCherry -18.3%.
CN(C)c1nccc(Nc2ccccc2)c1C#N was read as Pf growth 48h -4.2%, VACV Venus inh -20.8%, AMA1-RON2 inh -3.4% and Pf growth 96h 58.6%.
`COc1cccc(/C=C2\SC(=S)N(CCCC(=O)N(CCO)c3ccccc3)C2=O)c1` gave Pf growth 48h 11.7µM*, AMA1-RON2 inh inconclusive and Pf growth 96h 1.85µM*.
Screening S=C(Nc1ccc(Cl)c(Cl)c1)NC1CCCCC1 returned Pf growth 48h 13.1µM*, AMA1-RON2 inh 58.8% and Pf growth 96h 0.0%.
O=C(Oc1c(CN2CCOCC2)cc(Cl)c2cccnc12)c1ccccc1 was read as Pf growth 48h inconclusive, VACV Venus inh inconclusive, AMA1-RON2 inh -73.1%, Pf growth 96h inconclusive and Vaccinia mCherry inconclusive.
Screening Cc1ccc(-c2nc(-c3cc4cc(Cl)ccc4oc3=O)sc2C)cc1 returned VACV Venus inh 10.1% and Vaccinia mCherry -14.3%.
`Oc1ccc(/C=N/n2c(-c3ccco3)csc2=Nc2cccnc2)c(O)c1` gave Pf growth 48h inconclusive, VACV Venus inh 10µM*, AMA1-RON2 inh 46.2%, Pf growth 96h inconclusive and Vaccinia mCherry 10µM*.
For CC/C(=C(\c1ccccc1)c1ccc(OCCN(C)C)cc1)c1ccccc1 the results were Pf growth 48h 13.1µM*, VACV Venus inh inconclusive, AMA1-RON2 inh inconclusive, Pf growth 96h inconclusive and Vaccinia mCherry -18.6%.
`CCCCCn1c(=NC(=O)c2ccco2)c(C(=O)OCC)cc2c(=O)n3ccccc3nc21` gave Pf growth 48h -38.2%, VACV Venus inh -4.8%, AMA1-RON2 inh 9.5%, Pf growth 96h 14.7µM* and Vaccinia mCherry -4.0%.
COc1ccc(Oc2nc3c(C)cccn3c(=O)c2/C=C(\C#N)c2nc3ccccc3[nH]2)cc1 was read as VACV Venus inh 3.9% and Vaccinia mCherry 9.6%.
`Cc1csc2nc(COC(=O)CNC(=O)c3ccc(F)cc3)cc(=O)n12` gave VACV Venus inh 12.5% and Vaccinia mCherry 4.4%.
Screening O=C(O)c1ccc(C=NNC(=O)c2cccc3ccccc23)cc1 returned VACV Venus inh -6.0%, AMA1-RON2 inh 28.9% and Vaccinia mCherry -0.8%.
Screening O=C(CCC(=O)Nc1cccc(Cl)c1)N/N=C/c1cc([N+](=O)[O-])ccc1O returned Pf growth 48h inconclusive, VACV Venus inh -13.5%, AMA1-RON2 inh -10.9%, Pf growth 96h 59.5% and Vaccinia mCherry -19.6%.
`CCc1ccc(OCC(=O)NCC(c2ccc(Cl)cc2)N2CCOCC2)cc1` (stereo not drawn) gave VACV Venus inh -12.9% and Vaccinia mCherry -16.0%.
CN(C)CCCN1C(=O)C2CCc3[nH]c4ccccc4c3C2C1=O (stereo not drawn) was read as Pf growth 48h 16.6%, VACV Venus inh -7.9%, AMA1-RON2 inh -5.7%, Pf growth 96h 2.94µM* and Vaccinia mCherry inactive.
Screening COc1ccc(CCNC(=O)c2cc(-c3cc(C)cc(C)c3O)n[nH]2)cc1OC returned Pf growth 48h inconclusive, VACV Venus inh 0.0%[7.34 µM], AMA1-RON2 inh 107.8%, Pf growth 96h inconclusive and Vaccinia mCherry -1.4%[7.34 µM].
For COc1ccc(N/C(=N/c2nc(C)cc(C)n2)NC(=O)Nc2ccc(Cl)c(Cl)c2)c(OC)c1 the results were Pf growth 48h 11.7µM*, VACV Venus inh 2.2%, AMA1-RON2 inh -12.4%, Pf growth 96h 10.4µM* and Vaccinia mCherry -6.2%.
For CCCCN(C(=O)CSc1nnc(-c2ccc(Cl)cc2)o1)c1c(N)n(CC(C)C)c(=O)[nH]c1=O the results were Pf growth 48h 13.1µM*, VACV Venus inh -13.7%, AMA1-RON2 inh -11.9%[11.6 µM], Pf growth 96h inconclusive and Vaccinia mCherry 21.6%.
